Each structure is given as a SMILES string. Values without a mark were called inactive. Results filed as inconclusive are left out. Activity calls are given as the source filed them. Unless noted, calls follow the shape of the dose curve; as a rule, active = well fitted curve in the direction sought with a large enough effect in the repeat runs; inconclusive = weak or mixed curves; inactive = no such curve, though single readings can be large; an effect the other way counts as inactive or inconclusive.

The nature of assay [1]: qHTS assay for small molecules that induce genotoxicity in human embryonic kidney cells expressing luciferase-tagged ATAD5 (AID 651632). Also: nearly all actives have a fitted effect of over 15% in size. A digest of the protocol:
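Quantitative HTS in HEK293T expressing luciferase-tagged ATAD5, whose levels rise upon DNA damage. Exposure ran 16 hr at 37C and 5% CO2, with luminescence read 30 min after Amplite addition at room temperature.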

Assay [2] in a line: qHTS assay for small molecule agonists of the p53 signaling pathway - cell viability (AID 651633; calls by dose curve;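 also: p53RE-bla HCT reporter cells with a stable beta-lactamase p53 reporter; series mostly up to about 83 µM; nearly all actives have a fitted effect of over 30% in size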). The gist of the method:
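p53RE-bla cells, seeded at 4,000 per well and rested 5 h at 37 C/5% CO2, received compounds in DMSO for 16 h at 37 C. CellTiter-Glo was then added, and luminescence was read after 30 min at room temperature to gauge cytotoxicity.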
(In general: qHTS replaces the single test concentration by a dilution series.)

The nature of assay [3]: qHTS assay for small molecules that induce genotoxicity in human embryonic kidney cells expressing luciferase-tagged ATAD5 - cell viability (AID 651634; calls by dose curve; also: nearly all actives have a fitted effect of over 25% in size). A digest of the protocol: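 After 15.5 hr incubation with compound at 37C, 5% CO2, HEK293T ATAD5-luciferase cells received CellTiter-Fluor reagent; fluorescence intensity was quantified following 30 min at 37C.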
Assay [4] can be described thus: qHTS assay for small molecule disruptors of the mitochondrial membrane potential - cell viability (AID 720634; calls by dose curve;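 also: human HepG2 liver cancer cells; series mostly up to about 83 µM; nearly all actives have a fitted effect of over 20% in size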). A digest of the protocol:
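ATP-based luminescent viability readout (CellTiter-Glo, 30 min, room temperature) in HepG2 cells multiplexed with the m-MPI membrane potential dye; compound exposure lasted 1 hr at 37 C.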

The nature of assay [5]: qHTS assay for small molecule disruptors of the mitochondrial membrane potential (AID 720635). Also: potency is read from the fitted curve at half-maximal effect. The gist of the method:
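HepG2 cells (2,000/well) attached overnight at 37C, then took compound for 1 hr at 37C, 5% CO2. Mito-MPS dye was added for 30 min; fluorescence was read at 490/535 nm (monomers) and 540/590 nm (aggregates).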

Assay [6] can be described thus: qHTS assay to test for compound auto fluorescence at 590 nm (red) in HepG2 cells (AID 720674). A digest of the protocol: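 Intrinsic compound fluorescence in the red window (Ex/Em 540/590 nm) is measured in attached HepG2 cells exposed for 1 hr, DMSO vehicle as baseline, benchmarked to Rose Bengal sodium.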
Assay [7] can be described thus: qHTS assay to test for compound auto fluorescence at 535 nm (green) in HepG2 cells (AID 720675).
A short description of assay [8]: qHTS assay to test for compound auto fluorescence at 460 nm (blue) in HEK293 cells (AID 720678). A digest of the protocol: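 HEK293 cells (2,000 per well, medium with 10% dialyzed FBS) attached for 4-5 hr at 37C, then received compound and stood overnight at 37C, 5% CO2. Blue fluorescence was read at Ex/Em 405/460 nm and expressed relative to triamterene.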
Assay [9] is described as follows: qHTS assay to test for compound auto fluorescence at 590 nm (red) in HEK293 cells (AID 720679). The gist of the method: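 HEK293 cells (2,000/well, medium with 10% dialyzed FBS) attached for 4-5 hr at 37C, received 23 nL compound and were incubated overnight at 37C, 5% CO2. Red fluorescence was then read at 540/590nm Ex/Em, referenced to Rose Bengal sodium.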
Assay [10] can be described thus: qHTS assay to test for compound auto fluorescence at 535 nm (green) in HEK293 cells (AID 720680).
A short description of assay [11]: qHTS assay to test for compound auto fluorescence at 535 nm (green) in HEK293 cell free culture (AID 720682). A digest of the protocol:
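Compounds were pin-transferred into cell-free DMEM with 10% FBS, and green fluorescence was read at excitation 485 nm and emission 535 nm. Intensities were expressed as fluorescein-equivalent values.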

The nature of assay [12]: qHTS assay to test for compound auto fluorescence at 590 nm (red) in HEK293 cell free culture (AID 720683). A digest of the protocol: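 Tox21 10K library compounds were pinned into cell-free DMEM with 10% FBS and fluorescence was read at excitation 540 nm. Activity is expressed as Rose Bengal sodium equivalency.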
Assay [13] is described as follows: qHTS assay to test for compound auto fluorescence at 590 nm (red) in HepG2 cell free culture (AID 720684). A digest of the protocol: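 Readout: intrinsic compound fluorescence at 590 nm emission after 540 nm excitation, scaled to Rose Bengal sodium. Matrix was cell-free MEM with 10% FBS; DMSO vehicle wells served as control.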
Assay [14] can be described thus: qHTS assay to test for compound auto fluorescence at 460 nm (blue) in HepG2 cell free culture (AID 720685). The gist of the method:
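Cell-free plates of MEM plus 10% FBS received 23 nL compound or DMSO vehicle; blue-channel (405/460 nm) intensity scored against triamterene as reference fluorophore.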

Assay [15] can be described thus: qHTS assay to test for compound auto fluorescence at 535 nm (green) in HepG2 cell free culture (AID 720686).
The nature of assay [16]: qHTS assay to test for compound auto fluorescence at 460 nm (blue) in HepG2 cells (AID 720687). A digest of the protocol: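 Cells (2,000/well in MEM with 10% FBS) attached overnight at 37 C, then were exposed to compound or DMSO for 1 hr at 37 C, 5% CO2. Fluorescence read at Ex/Em 405/460 nm, expressed as triamterene-equivalent signal.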
The target in assay [17] is Glucocorticoid receptor (Homo sapiens) (UniProt P04150). Nature of the assay: qHTS assay to identify small molecule agonists of the glucocorticoid receptor (GR) signaling pathway (AID 720691; active = well fitted activation curve with a large enough effect in the signal ratio in the repeat runs, not every such curve was filed as active; the % refers to the signal ratio). The gist of the method: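 Cells: GR-bla HeLa, endogenous GR with stably integrated GRE-beta-lactamase reporter. Treatment 18 h, 37 C, compounds delivered in DMSO. Detection via LiveBLAzer B/G FRET substrate, 2 h RT, fluorescence intensity.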

The target is the same in assay [18]. The assay is described as follows: qHTS assay to identify small molecule antagonists of the glucocorticoid receptor (GR) signaling pathway (AID 720692; active = well fitted inhibition curve with a large enough effect in the signal ratio in the repeat runs, not every such curve was filed as active; the % refers to the signal ratio). A digest of the protocol: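 Quantitative HTS in antagonist format: HeLa cells expressing endogenous GR and a stably integrated GRE-bla reporter, stimulated with 5 nM dexamethasone (final) alongside test compounds for 18 h.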

Assay [19] is described as follows: qHTS assay to test for compound auto fluorescence at 460 nm (blue) in HEK293 cell free culture (AID 720681). The gist of the method:
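Test compounds were pinned into cell-free culture medium (DMEM with 10% FBS) and fluorescence was read directly at Ex/Em 405/460 nm. Signals were expressed as fluorescence equivalents of triamterene, with DMSO vehicle as control.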

Glucocorticoid receptor (Homo sapiens), sequence (P04150 whole entry, looked up): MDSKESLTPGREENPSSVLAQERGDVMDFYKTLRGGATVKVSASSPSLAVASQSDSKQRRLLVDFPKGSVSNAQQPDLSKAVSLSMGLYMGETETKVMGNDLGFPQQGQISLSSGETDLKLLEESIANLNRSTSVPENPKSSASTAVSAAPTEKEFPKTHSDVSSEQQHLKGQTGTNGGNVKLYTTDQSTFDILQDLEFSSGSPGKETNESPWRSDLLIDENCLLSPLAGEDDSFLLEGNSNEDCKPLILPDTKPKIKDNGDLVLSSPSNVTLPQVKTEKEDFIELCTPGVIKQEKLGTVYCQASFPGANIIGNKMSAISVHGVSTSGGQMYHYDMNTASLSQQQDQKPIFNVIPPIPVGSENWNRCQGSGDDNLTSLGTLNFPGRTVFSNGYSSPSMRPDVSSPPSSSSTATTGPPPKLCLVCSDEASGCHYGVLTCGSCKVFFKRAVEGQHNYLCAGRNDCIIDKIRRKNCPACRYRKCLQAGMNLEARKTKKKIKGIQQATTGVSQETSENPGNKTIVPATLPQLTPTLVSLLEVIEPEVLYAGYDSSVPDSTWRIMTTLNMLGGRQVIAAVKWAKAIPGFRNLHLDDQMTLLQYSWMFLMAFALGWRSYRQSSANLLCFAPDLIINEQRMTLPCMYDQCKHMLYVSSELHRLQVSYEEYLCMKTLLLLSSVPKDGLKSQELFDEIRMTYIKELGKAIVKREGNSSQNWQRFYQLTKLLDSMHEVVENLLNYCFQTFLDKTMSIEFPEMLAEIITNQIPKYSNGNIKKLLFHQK

`CN(C)CCCNCCCN`: the Potency entry in assay [1], in assay [2], in assay [3], in assay [4], in assay [5] and in assay [8] was “inactive” each time. The Potency result in assay [14], in assay [16], in assay [17] and in assay [18] was “inactive” each time. Besides, the call in assay [6], in assay [7], in [9], in [10], in assay [11] and in assay [12] was inactive. Besides, the outcome in assay [13] and in assay [15] was inactive.
On to `CN(C)CC[C@@H](c1ccc(Br)cc1)c1ccccn1`, for which the Potency result in assay [1], in assay [2], in assay [3], in assay [4], in assay [5] and in [8] was “inactive” each time. Also, the Potency result in [19], in [14] and in [16] was “inactive” in each case. Besides, the call in assay [6], in assay [7], in [9], in assay [10], in assay [12] and in assay [13] was inactive. In addition, in [15], the compound was called inactive.
In the case of `CC[C@@H]1C[C@H](N(Cc2cc(C(F)(F)F)cc(C(F)(F)F)c2)C(C)=O)c2cc(C(F)(F)F)ccc2N1C(=O)OC(C)C`, the Potency entry in assay [1], in assay [2], in assay [3], in [4], in assay [8] and in assay [19] was “inactive” in each case. Moreover, the Potency result in assay [14], in assay [16] and in assay [17] was “inactive” each time. In addition, the Potency in assay [5] was 4.33 µM (active). Besides, the compound was called inactive in assay [6], in assay [7], in assay [9], in assay [10], in assay [11] and in assay [12]. The call in assay [13] and in [15] was inactive.
Regarding `CCN1CCC[C@H]1CNC(=O)c1c(OC)ccc(Br)c1OC`, the Potency result in [1], in assay [2], in assay [3], in assay [4], in [5] and in assay [8] was “inactive” in each case. The Potency entry in [19], in [14] and in [16] was “inactive” each time. The compound was classed as inactive in [6], in assay [7], in assay [10], in assay [11], in assay [12] and in assay [13]. Moreover, in [15], the compound was classed as inactive.
Take `O=C(O)Cn1c(C(=O)Nc2nc(-c3ccccc3Cl)cs2)cc2ccccc21`: the Potency entry in [1], in assay [2], in [3], in assay [4], in assay [8] and in [19] was “inactive” throughout. Further, the Potency result in [14], in [17] and in assay [18] was “inactive” throughout. Further, the Potency in assay [5] is 26.6 µM (active). The result in assay [6], in assay [7], in assay [9], in [10], in assay [11] and in assay [12] was inactive. Moreover, the result in assay [15] was inactive.
On to `Cn1sccc1=O`, for which the Potency entry in assay [1], in assay [2], in assay [3], in assay [4], in [8] and in assay [19] was “inactive” each time. For the same compound, the Potency entry in assay [14], in [16] and in assay [17] was “inactive” throughout. In [5], the Potency is 61.1 µM (active). In addition, the outcome in assay [7], in [9], in assay [10], in assay [11], in assay [12] and in [15] was inactive.
As for `c1ccc(-c2nc[nH]c2-c2ccccc2)cc1`, the Potency result in assay [1], in [2], in assay [3], in assay [4], in [8] and in assay [19] was “inactive” each time. The Potency result in assay [14] and in [16] was “inactive” in each case. Also, the outcome in assay [6], in [7], in assay [9], in [10], in assay [11] and in assay [12] was inactive. For the same compound, the result in assay [13] and in assay [15] was inactive.

These data come from PubChem BioAssay (Tox21).
